# Compound activity (PubChem)
# TCR act: activators of T cell receptors; 330,000 tested, under 10 active; AID 504894; primary human leukocytes, anti-CD3, IL-2 HTRF, 48 h; Potency, µM (top dose mostly 9.22 µM), most hits filed as activators
#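 HTRF read-out of IL-2 secretion: europium cryptate donor excited at 320nm, d2 acceptor emission at 665nm. Cells were primary human leukocytes incubated 48 hr with compounds and a-CD3 beads, supplying TCR signal only.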
# uPA surface inh: cell surface uPA generation inhibition; cell surface uPA generation assay, qHTS; Potency, µM (top dose mostly 38.3 µM), hits mostly inhibitors; 330,000 tested, 0.31% active; active means well fitted inhibition curve with a large enough effect; inconclusive means small, poorly fitted or top-dose-only effect; inactive means no such curve, though single readings can be large or run the other way; tested in mouse RAW 264.7 cells; further: nearly all actives have a fitted effect of over 55% in size
# Sfp inh: blocks B. subtilis Sfp PPTase activity; Q9F4F7; Biochemical Sfp PPTase activity, qHTS; Potency, µM, most hits filed as inhibitors; 310,000 tested, 3.5% active;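 further: the enzyme is Sfp with the accession as filed and its product quenches rhodamine fluorescence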
#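 After 15 min at room temperature with compound, 15 nM Sfp received 5 uM rhodamine-CoA plus 12.5 uM BHQ-2-ybbR (50 mM Hepes pH 7.6, 10 mM MgCl2). Rate came from the fluorescence difference over 30 min, ex 525/em 598 nm.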
# ClpP mod: qHTS Assay for Activators of ClpP. Potency, µM (doses to about 57.5 µM). 340,000 tested, 1.9% active. ATP-dependent Clp protease proteolytic subunit (Bacillus subtilis (strain 168)), P80244. AID 651965, 2013. purified B. subtilis ClpP, FRET peptide cleavage, 20 min; active means well fitted falling curve with a large enough effect; inconclusive means small, poorly fitted or top-dose-only effect; inactive means no such curve, though single readings can be large or run the other way; further: the source files actives as falling curves though it sought activators and does not explain the sign; nearly all actives have a fitted effect of over 65% in size
#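 Buffer: 100 mM Tris/HCl pH8, 100 mM KCl, 0.05% low protease BSA, 2.5% glycerol, 0.01% Tween-20. ClpP 10 microg/mL final; 20 min RT; delta FRET normalized to ADEP and DMSO controls.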
# Hits are given with their value; – = inactive; ? = inconclusive; · = no result shown. Most compounds without a hit are left out; they make up all but 4.2% or so of the library. Unless noted, the call rests on the fitted dose curve; in most records, active means well fitted curve in the direction sought with a large enough effect; inconclusive means small, poorly fitted or top-dose-only effect, or another doubt; inactive means no such curve, though single readings can be large; an effect the other way counts as inactive or inconclusive.
SMILES,TCR act,uPA surface inh,Sfp inh,ClpP mod
CCCS(=O)(=O)N1CC(=O)N(c2ccc(Cl)cc2C)C(C)(C(=O)NC2CCCC2)C1 (configuration not stated),·,·,·,–
CC(C)c1ccc(N2C(=O)CSC23C(=O)N(Cc2ccccc2F)c2ccccc23)cc1 (configuration not stated),·,·,·,–
CCOC(=O)CSc1nc2c(c(=O)[nH]c(=O)n2C)n1C/C=C(/C)Cl,·,–,50.1µM,–
Cc1nc(SCC(=O)Nc2ccc3[nH]c(=O)[nH]c3c2)nc(C)c1C,–,–,·,–
CCCCn1c(N)c(N(CCOC)C(=O)c2ccc(-c3ccc(C(C)=O)cc3)o2)c(=O)[nH]c1=O,–,–,·,32µM
COC(=O)C1=C[C@@H](C(=O)OC)C2C3=C(C(=O)[C@@]2(C)NC(=O)c2ccccc2)[C@H](C)[C@@H]2C(=O)N(C)C(=O)[C@@H]2[C@@H]3C1 (some centres not stated),·,·,–,·
Cc1ccc(/C=N/n2c(-c3ccncc3)n[nH]c2=S)s1,–,–,63µM,–
CCOC(=O)c1ccc(NCc2ccc(N(C)C)cc2)cc1,–,–,–,–
C=COCCNC(=S)Nc1cccc(Cl)c1,–,–,–,·
COc1ccc2nc3cc(Cl)ccc3c(Nc3cc(C(C)C)c(O)cc3C)c2c1,–,–,50µM,·
CCOc1cc(OCC)cc(C(=O)NCc2ccco2)c1,–,–,–,14µM
CCc1ccccc1NC(=O)CSc1nnc(-c2ccc(OC)cc2)s1,·,·,·,–
Cc1ccc(C(C)C)c(OCc2ccc(-c3nnco3)cc2)c1,–,–,50µM,–
N#CC(=C(O)CN1CCN(c2ccccc2F)CC1)c1nc(-c2ccccc2)cs1,–,–,·,·
O=C1CCCc2c1cc(C(=O)NCc1ccco1)c(=O)n2-c1ccc(Cl)cc1,–,–,56µM,20µM
CS(=O)(=O)c1ccc(Sc2nc3ccccc3[nH]2)c([N+](=O)[O-])c1,–,–,–,–
CN1C(=S)SC(C)(C)C1N(O)C(=O)Nc1ccc(Cl)cc1 (configuration not stated),–,–,–,·
Cc1ccc(-c2ccc(=O)n(CC(=O)NCc3ccco3)n2)cc1,–,·,–,–
Cc1ccc(NC(=S)Nc2cc(C(=O)O)ccc2N2CC3CC(C2)c2cccc(=O)n2C3)cc1C (configuration not stated),–,–,56µM,·
COc1cc2cc3c4c(cc(OC)c(OC)c4c2cc1OC)CCN3C,·,·,71µM,·
CCC(C)NC(=O)CCC(=O)Nc1ccc2nc(N3CCOCC3)cc(C)c2c1 (configuration not stated),–,–,–,?
Cc1ccc(-n2nnnc2CNC(=O)c2ccccc2F)cc1C,·,·,·,–
COc1ccc(NC(=O)CSc2nc3ccccc3c(=O)n2CCNC(C)=O)c(OC)c1,–,–,25.1µM,–
O=C(c1cccc2ccccc12)N1CCN(S(=O)(=O)c2ccccc2)CC1,·,·,·,–
O=C(Cc1cccs1)NC1(C(=O)NC2CCCC2)CCCCC1,–,–,–,25µM
SMILES,TCR act,uPA surface inh,Sfp inh,ClpP mod
C=CCSC1=N/C(=C\c2ccc(C(=O)O)cc2)C(=O)S1,–,–,40µM,·
COc1ccc(CN2CCN(Cc3ccco3)CC2)cc1,–,–,?,–
CCOc1ccc(C(=S)NC2CCCCC2)cc1OCC,–,–,14.1µM,·
CCOC(=O)N1CCN(c2nc(-c3cccc(OC)c3)cc(C(F)(F)F)n2)CC1,–,–,–,28µM
Cc1ccc(C(=O)NCC(=O)OCc2cc(=O)n3c(C)csc3n2)cc1,·,·,·,–
CC(C)c1ccc(O)c(N)c1,–,–,11µM,–
CCOc1ccccc1C(=O)N(Cc1ccco1)C1CCS(=O)(=O)C1 (configuration not stated),–,–,50µM,–
CN(C)c1ccc(C(=C2C=CC(=[N+](C)C)C=C2)c2c(O)c(S(=O)(=O)[O-])cc3cc(S(=O)(=O)O)ccc23)cc1,·,·,?,–
O=C(O)COc1ccc2c3c(c(=O)oc2c1)CCCC3,–,–,–,·
O=C1c2sc3nc4n(c(=O)c3c2CCC1Br)CCCCC4 (configuration not stated),–,–,20µM,–
Oc1ccc(-c2nc3cnccn3c2Nc2ccc3c(c2)OCCO3)cc1,–,?,–,–
N#CC1=C(N)SC(N)=C(C#N)C1c1c(Cl)cccc1Cl,–,–,7.1µM,–
CCC(Cn1nnc2ccccc2c1=O)NC(=O)Nc1cccc(Cl)c1 (configuration not stated),·,·,·,–
Cc1ccc(/C=C2\CCCC3=C2NC(=S)NC3c2ccc(C)cc2)cc1 (configuration not stated),–,–,25µM,16µM
